Results on 10 compounds are retold here after PubChem BioAssay (EPA / NIEHS).

Calls of active or inactive are those of the source. The calls were made as follows: active = hit-call score of the fitted dose curve at least 0.9, where 1 is the maximum; inactive = score below 0.9.

Read-out in this test: solute carrier (SLC10A1), SLC10A1 (gene 6554)
Nature of the test: LTEA_HepaRG_SLC10A1: Life Technologies and Expression Analysis (LTEA) Assay for solute carrier (SLC10A1) using HepaRG (AID 2283657). Particulars: mRNA level, 48 h; actives raise or lower the signal. As to the method: LTEA_HepaRG is a cell based, multiplexed-readout assay that uses HepaRG, a human liver cell line, with measurements taken at 48 hours after chemical dosing on a 96-well plate.LTEA_HepaRG_SLC10A1 is one of 102 assay component(s) measured in the LTEA HepaRG cell culture assay. It is a marker of NR mediated transport.Data from the assay component LTEA_HepaRG_SLC10A1 was analyzed into 1 endpoint. This assay endpoint, LTEA_HepaRG_SLC10A1, was analyzed with bidirectional fitting relative to DMSO as the negative control and baseline of activity. Using a type of inducible reporter, measures of mRNA induction for gain or loss-of-signal activity can be used to understand regulation of transcription factor activity. To generalize the intended target to other relatable targets, this assay endpoint is annotated to the transporter intended target family, where the subfamily is sodium/bile acid cotransporter.
A total of 1060 chemcials from the ToxCast library were tested in eight-point concentration-response experiments. Cell culture and cytotoxicity assays were conducted at Thermo Fisher Scientific's Custom Services facility (Madison, WI). A single lot of human HepaRG cells (Thermo Fisher Scientific, Frederick, MD) was used for the cell culture experiments. 96-well format collagen type I coated plates of human HepaRG cells were prepared using established methods. Briefly, cryopreserved HepaRG cells were thawed, plated at a density of approximately 100,000 cells/well in HepaRG Thaw, Plate, and General Purpose media (HPRG770, Thermo Fisher Scientific), and incubated for 48 hours. 0.5% DMSO was selected as vehicle control to balance the requisite need of DMSO in HepaRG cultures to maintain differentiation (for example, baseline metabolism, proportions of hepatocytes vs. cholangiocytes), while enabling further hepatic receptor pathway activation (for example, PXR and CAR) in response to chemical exposure. 48 hours after plating, the culture medium was replaced with HepaRG Serum-Free Incudtion Media. Cells were exposed to each test chemical in duplicate and maintained in CO2 incubators for another 48 hours. Chemical plates were thawed to room temperature and 200x concentrations of treatment groups were prepared. 8-point conentration-reponse curves were made with the highest exposure at 100 uM, followed by half-log dilutions, all in 0.5% DMSO. Each test plate contained variouse controls, induction positive controls (1mM phenobarbital), cytotoxicity positive controls ([…] aflatoxin B1), vehicle controls (0.5% DMSO), and total lysis controls (0.5% DMSO). Cell morphology images were taken using an Essen IncuCyte FLR automated microscope, with six 96-well plates imaged in about 24 minutes. Images were captured and exported and JPEG files. Spent culture media was transfered to black-well plates for the LDH assay, and remaining media was sorted at -80 C for later use. Cells were treated with RLT buffer and frozen until shipped for gene expression analysis. Total RNA was isolated from the cell suspension in 75 uL of Buffer RLT (Qiagen, Germantown, MD 20874) by Quintiles/Expression Analysis (Durham, NC) using a custom isolation procedure. Total RNA from each plate well was transferred to a preamplification plate. Fluidigm's 96.96 Dynamic ArrayTM (Fluidigm, Amsterdam, the Netherlands) technology was used for gene expression analyses by quantitative reverse transcription polymerase chain reaction (qRT-PCR, performed by Quintiles/Expression Analysis, Durham, NC)89. Standard TaqManTM Assays (Applied Biosystems/ThermoFisher Scientific, Foster City, CA) were used to assess the expression of 93 genes selected based on their selectivity and sensitivity to important hepatic receptors known to be modulated by environmental chemicals; importance in human hepatocyte functionality; and hepatotoxicity. […]
For `CCCN(CCC)c1c([N+](=O)[O-])cc(C(F)(F)F)cc1[N+](=O)[O-]`, the compound was classed as inactive.

On to `CN1CSC(=S)N(C)C1`, for which the compound was classed as inactive.

Turning to `CCOC1Oc2ccc(OS(C)(=O)=O)cc2C1(C)C` (stereo not given), the concentration at half-maximal activity (AC50) was 84.8 µM (active). Same read-out and setting: the value for `CCCN(CCOc1c(Cl)cc(Cl)cc1Cl)C(=O)n1ccnc1` was 35.9 µM (active). As to `ClC1C(Cl)C(Cl)C(Cl)C(Cl)C1Cl` (stereo not given), the result was inactive. For the compound `CC1(C)C(C=C(Cl)Cl)C1C(=O)OC(C#N)c1ccc(F)c(Oc2ccccc2)c1` (stereo not given), the AC50 was 50 µM (active). Still for that read-out and setting: in the case of `N#Cc1c(Cl)c(Cl)c(Cl)c(C#N)c1Cl` it was 27.8 µM (active); in that of `Cc1[nH]c(=O)n(C(C)(C)C)c(=O)c1Cl`, 50 µM (active). On the same count and under the same terms, in the case of `CCC(C)Nc1c([N+](=O)[O-])cc(C(C)(C)C)cc1[N+](=O)[O-]` (stereo not given) it was 72.9 µM (active). For `O=C1c2ccccc2C(=O)N1SC(Cl)(Cl)Cl`, the compound was classed as inactive.
